Measurements published in PubChem BioAssay (NCATS).
Results filed as inconclusive are left out. Activity calls are given as the source filed them. The call rests on the fitted dose curve; in most records, active means well fitted inhibition curve with a large enough effect; inconclusive means small, poorly fitted or top-dose-only effect; inactive means flat fitted curve, though single readings scatter. Peptide text beside a SMILES is read from it.

Test system: CRL-7250
Test: qHTS assay to identify novel small-molecules to repurpose for Merkel cell carcinoma treatment (AID 1296009); further: nearly all actives have a fitted effect of over 60% in size
Conditions: MCC and control cell lines, CellTiter-Glo viability, 72 h; series mostly up to 92 µM; activity change, negative = cytotoxicity: at the top concentration
Summary of the method: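 Cell viability measured by CellTiter-Glo following 72 hr compound treatment at 37 degree celsius, with NPC and MIPE libraries tested in 8- and 11-point concentration series.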

SMILES	outcome
COc1ccc(-c2nc(-c3ccc(-c4cccc(Cl)c4)o3)[nH]c2-c2ccc(OC)cc2)cc1	inactive
COc1cc(C2Oc3c(OC)cc(CCCO)cc3C2CO)ccc1O[C@H]1O[C@H](C)[C@@H](O)[C@H](O)[C@@H]1O (stereo partly drawn)	inactive [at 17.4 µM]
COC(=O)C1=CO[C@@H](O[C@@H]2O[C@H](CO)[C@@H](O)[C@H](O)[C@H]2O)[C@H]2[C@@H]1CC(OC)O[C@@H]2C (stereo partly drawn)	inactive [at 17.4 µM]
C[C@@H](O)[C@H](N)C(=O)N1CCC[C@H]1C(=O)N1CCC[C@H]1C(=O)N[C@H](C(N)=O)[C@@H](C)O (H-TPPT-NH2)	inactive [at 9.27 µM]
C[C@@H]1O[C@@H](O[C@H]2[C@H](O)[C@@H](O)[C@H](OC[C@H]3O[C@@H](OC(=O)[C@]45CCC(C)(C)C[C@H]4C4=CCC6[C@@]7(C)CC[C@H](O[C@@H]8OC[C@H](O)[C@H](O[C@@H]9O[C@H](CO)[C@@H](O)[C@H](O)[C@H]9O)[C@H]8O)[C@@](C)(CO)C7CC[C@@]6(C)[C@]4(C)CC5)[C@H](O)[C@@H](O)[C@@H]3O)O[C@@H]2CO)[C@H](O)[C@H](O)[C@H]1O (stereo partly drawn)	inactive [at 9.27 µM]
O=c1[nH]ccc2nc(-c3ccc(CN4CCC(c5nc(-c6ccccn6)n[nH]5)CC4)cc3)c(-c3ccccc3)cc12	inactive
C[C@@H]1O[C@@H](O[C@@H]2[C@@H](O)[C@H](O[C@H]3CC[C@@]4(C)C(CC[C@]5(C)C4CC=C4[C@@H]6CC(C)(C)CC[C@]6(C(=O)O[C@@H]6O[C@H](CO)[C@@H](O)[C@H](O)[C@H]6O)CC[C@]45C)C3(C)C)O[C@H](C(=O)O)[C@H]2O)[C@H](O)[C@H](O)[C@H]1O (stereo partly drawn)	inactive [at 9.27 µM]
O=[N+]([O-])c1ccc(Oc2ccc3c(c2)CCC(c2ccccc2)O3)nc1 (stereo not drawn)	inactive
C=C1CCC2C(C)(C(=O)O)CCCC2(C)C1CCC1=CCOC1=O (stereo not drawn)	inactive
COC(=O)C1=COC(OC2OC(CO)C(O)C(O)C2O)C2C(C)CC(=O)C12O (stereo not drawn)	inactive [at 17.4 µM]
C/C=C(\C)C(=O)OCC1OC(OC2OC(CO)C(O)C(O)C2O)C(O)C(O)C1O (stereo not drawn)	inactive [at 17.4 µM]
C[C@@H]1[C@H]2[C@H](O[C@@H]3O[C@H](CO)[C@@H](O)[C@H](O)[C@H]3O)OC=C(C(=O)O)[C@H]2C[C@@H]1O	inactive
CC(=O)O[C@@H]1[C@@H](OC(=O)/C=C/c2ccccc2)[C@@H](OC(C)=O)[C@H](O[C@H]2[C@@H]3C=CO[C@@H](O[C@@H]4O[C@H](CO)[C@@H](O)[C@H](O)[C@H]4O)[C@@H]3[C@@]3(CO)O[C@@H]23)O[C@H]1C	inactive [at 17.4 µM]
CC[C@@H](Nc1c(Nc2cccc(C(=O)N(C)C)c2O)c(=O)c1=O)c1ccc(C)o1	inactive
COC(=O)C[C@H]1C(C)(C)[C@H](OC(=O)C(C)C)[C@@]2(O)C(=O)[C@]1(C)C1CC[C@]3(C)C(CC(=O)O[C@H]3c3ccoc3)[C@]13O[C@@H]32 (stereo partly drawn)	inactive [at 17.4 µM]
C[C@]1(OC(=O)/C=C/c2ccccc2)C[C@H](O)[C@]2(O)C=CO[C@@H](O[C@@H]3O[C@H](CO)[C@@H](O)[C@H](O)[C@H]3O)C12 (stereo partly drawn)	inactive [at 17.4 µM]
C[C@@H]1O[C@@H](O[C@H]2[C@H](OC(=O)[C@]34CCC(C)(C)C[C@H]3C3=CCC5[C@@]6(C)C[C@H](O)[C@H](O[C@@H]7O[C@H](C(=O)O)[C@@H](O)[C@H](O)[C@H]7O)[C@@](C)(CO)C6[C@H](O)C[C@@]5(C)[C@]3(C)C[C@H]4O)O[C@@H](CO)[C@@H]2O)[C@H](O)[C@H](O)[C@H]1O[C@@H]1OC[C@@H](O)[C@H](O[C@H]2OC[C@](O)(CO)[C@H]2O)[C@H]1O (stereo partly drawn)	inactive [at 9.27 µM]
COc1cc(O)cc(C)c1C(=O)O[C@H]1[C@@H](OC(C)=O)[C@H](n2ccc(=O)[nH]c2=O)O[C@@H]1CO	inactive [at 17.4 µM]
CC(C/C=C/C(C)(C)O)C1CCC(C)(O)C(O)C1 (stereo not drawn)	inactive
COC(=O)C1=C[C@@H](O)[C@@H](O)[C@H](O[C@@H]2O[C@H](COC(=O)/C=C/c3ccccc3)[C@@H](O)[C@H](O)[C@H]2O)C1	inactive [at 17.4 µM]
CC(C)(O)C1CCC2(C)C3C(O)C4C(C13)C42CO (stereo not drawn)	inactive
C=C(C(=O)OC)[C@]12O[C@@](C)(CC[C@@]3(O)/C(=C\C)C(=O)O[C@]3(C)C[C@@H]1OC(=O)C(CO)CN1CCCC1C(=O)O)CC2=O (stereo partly drawn)	inactive [at 17.4 µM]
C=C1[C@H]2[C@H](O[C@@H]3O[C@H](COC(=O)/C=C/c4cc(OC)c(O)c(OC)c4)[C@@H](O)[C@H](O)[C@H]3O)OC=C(C(=O)O)[C@H]2C[C@@H]1O	inactive [at 17.4 µM]
